# Assay results as given in paper PMC7862700, “An all-to-all approach to the identification of sequence-specific readers for epigenetic DNA modifications on cytosine”.
# What was measured:
# Assay in all cases: DAPPL (digital affinity profiling via proximity ligation, sequencing); 10 mM Tris-HCl pH 7.5, 50 mM NaCl, 1 mM DTT, 4% glycerol, room temperature, 30 min; GST-TFs on glutathione beads, 16-mer random dsDNA library, 0.1% formaldehyde crosslink after washing; high values mean tight binding
# FEV = molecular target: T1, FEV (Homo sapiens, UniProt Q99581 1-238); conditions: protein: recombinant; tags: N-terminal GST; dsDNA, one strand shown
# T1 sequence: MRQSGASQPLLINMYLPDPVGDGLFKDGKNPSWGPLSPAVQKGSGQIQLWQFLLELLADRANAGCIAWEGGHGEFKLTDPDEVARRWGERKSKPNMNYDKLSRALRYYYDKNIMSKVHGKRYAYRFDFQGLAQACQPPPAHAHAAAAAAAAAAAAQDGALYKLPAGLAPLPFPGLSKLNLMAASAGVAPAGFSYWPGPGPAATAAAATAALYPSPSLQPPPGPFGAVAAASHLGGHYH
# Procedure, shortened: (§1)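 The binding signal reported is, for every hexamer, its read frequency for a factor over its read frequency for the tag-only sample. Reads came from pools of yeast-expressed, GST-fused human transcription factors on glutathione beads, barcoded with DNA and mixed with that sample, which were incubated with 200 nmole of a random double-stranded 16-mer DNA library in Tris/NaCl/DTT/glycerol buffer at room temperature for 30 min. After washing, the pools were crosslinked with 0.1% formaldehyde, proximity-ligated with BsaI/T4 ligase for 1 h at 37 °C, PCR-amplified and sequenced on an Illumina NextSeq500.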
# ETV5 = ETV5 (Homo sapiens, UniProt P41161 1-510); conditions: protein: recombinant; tags: N-terminal GST; dsDNA, one strand shown
# ETV5, sequence (P41161 whole entry): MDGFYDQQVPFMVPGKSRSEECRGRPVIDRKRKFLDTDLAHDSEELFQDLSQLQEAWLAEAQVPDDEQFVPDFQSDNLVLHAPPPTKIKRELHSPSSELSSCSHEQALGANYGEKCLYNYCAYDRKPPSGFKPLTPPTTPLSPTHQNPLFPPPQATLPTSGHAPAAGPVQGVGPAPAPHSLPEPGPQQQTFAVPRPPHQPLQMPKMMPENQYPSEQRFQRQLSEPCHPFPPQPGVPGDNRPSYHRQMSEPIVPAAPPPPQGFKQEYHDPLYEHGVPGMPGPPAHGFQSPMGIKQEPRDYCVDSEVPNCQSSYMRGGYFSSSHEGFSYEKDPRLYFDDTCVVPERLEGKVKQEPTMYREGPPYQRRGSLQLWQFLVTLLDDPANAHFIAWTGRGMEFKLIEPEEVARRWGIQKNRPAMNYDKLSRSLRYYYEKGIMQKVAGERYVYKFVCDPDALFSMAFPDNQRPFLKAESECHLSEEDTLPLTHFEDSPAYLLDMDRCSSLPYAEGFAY
# Procedure, shortened: as §1
# HSF1 = HSF1 (Homo sapiens, UniProt Q00613 1-529); conditions: protein: recombinant; tags: N-terminal GST; chain copies: 3; dsDNA, one strand shown
# HSF1, sequence (Q00613 whole entry): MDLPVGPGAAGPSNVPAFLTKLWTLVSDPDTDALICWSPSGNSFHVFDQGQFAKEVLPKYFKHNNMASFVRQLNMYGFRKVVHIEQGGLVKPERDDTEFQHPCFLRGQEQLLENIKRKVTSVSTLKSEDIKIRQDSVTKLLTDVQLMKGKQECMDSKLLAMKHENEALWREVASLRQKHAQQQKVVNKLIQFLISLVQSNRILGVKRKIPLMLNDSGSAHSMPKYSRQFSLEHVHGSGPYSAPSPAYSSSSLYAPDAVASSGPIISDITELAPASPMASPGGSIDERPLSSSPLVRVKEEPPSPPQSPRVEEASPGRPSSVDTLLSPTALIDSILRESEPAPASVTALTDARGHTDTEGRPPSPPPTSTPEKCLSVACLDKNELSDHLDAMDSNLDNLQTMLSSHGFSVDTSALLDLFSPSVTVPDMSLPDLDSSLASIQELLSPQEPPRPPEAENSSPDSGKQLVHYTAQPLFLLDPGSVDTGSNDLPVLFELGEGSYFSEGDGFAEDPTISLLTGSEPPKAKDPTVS
# Procedure, shortened: as §1
# SPIC = molecular target: T2, SPIC (Homo sapiens, UniProt Q8N5J4 1-248); conditions: protein: recombinant; tags: N-terminal GST; dsDNA, one strand shown
# T2 sequence: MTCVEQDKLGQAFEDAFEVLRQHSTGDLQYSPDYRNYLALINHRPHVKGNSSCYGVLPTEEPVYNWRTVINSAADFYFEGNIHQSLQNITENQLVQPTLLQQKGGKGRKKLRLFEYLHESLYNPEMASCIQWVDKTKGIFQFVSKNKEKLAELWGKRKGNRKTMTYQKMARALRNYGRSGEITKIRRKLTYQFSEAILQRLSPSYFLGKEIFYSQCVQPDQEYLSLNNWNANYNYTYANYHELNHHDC
# Procedure, shortened: as §1
# ELF4 = ELF4 (Homo sapiens, UniProt Q99607 1-663); conditions: protein: recombinant; tags: N-terminal GST; dsDNA, one strand shown
# ELF4, sequence (Q99607 whole entry): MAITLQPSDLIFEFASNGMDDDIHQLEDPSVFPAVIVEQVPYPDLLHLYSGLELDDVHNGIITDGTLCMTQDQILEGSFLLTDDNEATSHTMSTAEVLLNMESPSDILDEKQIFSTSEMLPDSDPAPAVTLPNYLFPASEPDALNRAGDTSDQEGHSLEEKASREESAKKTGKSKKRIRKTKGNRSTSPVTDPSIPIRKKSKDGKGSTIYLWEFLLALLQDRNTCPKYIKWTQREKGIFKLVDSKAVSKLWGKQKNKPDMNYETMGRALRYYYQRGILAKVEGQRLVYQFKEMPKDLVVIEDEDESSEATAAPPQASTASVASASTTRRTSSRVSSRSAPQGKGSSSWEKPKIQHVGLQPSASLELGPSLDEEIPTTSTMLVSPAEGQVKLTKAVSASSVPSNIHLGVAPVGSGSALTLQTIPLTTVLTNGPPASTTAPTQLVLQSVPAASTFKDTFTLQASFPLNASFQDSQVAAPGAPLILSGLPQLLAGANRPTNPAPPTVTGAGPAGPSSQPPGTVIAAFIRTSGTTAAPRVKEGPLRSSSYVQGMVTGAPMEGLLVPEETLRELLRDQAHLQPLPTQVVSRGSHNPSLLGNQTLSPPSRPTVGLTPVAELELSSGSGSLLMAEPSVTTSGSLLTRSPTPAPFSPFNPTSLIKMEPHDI
# Procedure, shortened: as §1
# ELK4 = molecular target: T3, ELK4 (Homo sapiens, UniProt P28324-2 1-405); conditions: protein: recombinant; tags: N-terminal GST; dsDNA, one strand shown
# T3 sequence: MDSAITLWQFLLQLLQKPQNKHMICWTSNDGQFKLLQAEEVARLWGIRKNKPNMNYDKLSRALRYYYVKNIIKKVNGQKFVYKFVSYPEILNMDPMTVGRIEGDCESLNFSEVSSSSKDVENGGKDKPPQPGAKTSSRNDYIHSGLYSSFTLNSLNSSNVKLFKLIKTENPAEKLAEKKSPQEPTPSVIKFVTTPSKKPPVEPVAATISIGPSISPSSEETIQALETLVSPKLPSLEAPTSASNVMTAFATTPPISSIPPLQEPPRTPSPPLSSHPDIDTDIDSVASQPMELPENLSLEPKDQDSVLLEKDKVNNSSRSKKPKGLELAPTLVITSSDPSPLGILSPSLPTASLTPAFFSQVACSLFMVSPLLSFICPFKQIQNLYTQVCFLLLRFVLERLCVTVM
# Procedure, shortened: as §1
# ETV2 = molecular target: T4, ETV2 (Homo sapiens, UniProt O00321 1-342); conditions: protein: recombinant; tags: N-terminal GST; dsDNA, one strand shown
# T4 sequence: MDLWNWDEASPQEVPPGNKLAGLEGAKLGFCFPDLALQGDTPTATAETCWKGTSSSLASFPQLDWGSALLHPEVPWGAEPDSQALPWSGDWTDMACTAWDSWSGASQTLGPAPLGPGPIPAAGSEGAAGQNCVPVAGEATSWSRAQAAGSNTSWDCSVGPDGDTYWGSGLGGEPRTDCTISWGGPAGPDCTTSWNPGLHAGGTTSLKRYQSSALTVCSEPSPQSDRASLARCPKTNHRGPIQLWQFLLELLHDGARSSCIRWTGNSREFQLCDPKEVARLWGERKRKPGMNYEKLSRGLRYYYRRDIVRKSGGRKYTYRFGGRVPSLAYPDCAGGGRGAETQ
# Procedure, shortened: as §1
# ELF3 = molecular target: T5, ELF3 (Homo sapiens, UniProt P78545 1-371); conditions: protein: recombinant; tags: N-terminal GST; dsDNA, one strand shown
# T5 sequence: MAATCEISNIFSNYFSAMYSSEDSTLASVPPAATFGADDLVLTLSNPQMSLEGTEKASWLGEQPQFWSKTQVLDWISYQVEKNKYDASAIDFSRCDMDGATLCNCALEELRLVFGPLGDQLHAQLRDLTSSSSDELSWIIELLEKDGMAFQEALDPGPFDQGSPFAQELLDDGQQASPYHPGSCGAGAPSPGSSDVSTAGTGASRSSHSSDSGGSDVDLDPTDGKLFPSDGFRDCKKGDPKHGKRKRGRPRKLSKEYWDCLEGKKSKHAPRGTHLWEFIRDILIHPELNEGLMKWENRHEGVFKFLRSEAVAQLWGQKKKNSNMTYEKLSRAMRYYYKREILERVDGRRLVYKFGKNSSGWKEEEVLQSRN
# Procedure, shortened: as §1
# ETV1 = ETV1 (Homo sapiens, UniProt P50549 1-477); conditions: protein: recombinant; tags: N-terminal GST; dsDNA, one strand shown
# ETV1, sequence (P50549 whole entry): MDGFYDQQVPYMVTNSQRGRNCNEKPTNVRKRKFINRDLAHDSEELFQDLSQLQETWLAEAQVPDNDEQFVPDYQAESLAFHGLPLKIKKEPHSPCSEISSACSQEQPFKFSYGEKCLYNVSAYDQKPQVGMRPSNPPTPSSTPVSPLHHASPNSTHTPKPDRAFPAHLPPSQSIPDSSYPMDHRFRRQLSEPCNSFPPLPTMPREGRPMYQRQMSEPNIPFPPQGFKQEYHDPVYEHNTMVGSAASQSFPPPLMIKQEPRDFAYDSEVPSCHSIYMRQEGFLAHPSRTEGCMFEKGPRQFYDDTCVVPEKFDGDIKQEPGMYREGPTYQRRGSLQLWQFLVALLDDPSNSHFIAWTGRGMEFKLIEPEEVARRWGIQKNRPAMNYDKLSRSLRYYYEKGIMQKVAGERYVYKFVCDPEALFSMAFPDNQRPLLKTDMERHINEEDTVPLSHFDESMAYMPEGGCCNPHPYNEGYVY
# Procedure, shortened: as §1
# ERF = molecular target: T6, ERF (Homo sapiens, UniProt P50548 1-548); conditions: protein: recombinant; tags: N-terminal GST; dsDNA, one strand shown
# T6 sequence: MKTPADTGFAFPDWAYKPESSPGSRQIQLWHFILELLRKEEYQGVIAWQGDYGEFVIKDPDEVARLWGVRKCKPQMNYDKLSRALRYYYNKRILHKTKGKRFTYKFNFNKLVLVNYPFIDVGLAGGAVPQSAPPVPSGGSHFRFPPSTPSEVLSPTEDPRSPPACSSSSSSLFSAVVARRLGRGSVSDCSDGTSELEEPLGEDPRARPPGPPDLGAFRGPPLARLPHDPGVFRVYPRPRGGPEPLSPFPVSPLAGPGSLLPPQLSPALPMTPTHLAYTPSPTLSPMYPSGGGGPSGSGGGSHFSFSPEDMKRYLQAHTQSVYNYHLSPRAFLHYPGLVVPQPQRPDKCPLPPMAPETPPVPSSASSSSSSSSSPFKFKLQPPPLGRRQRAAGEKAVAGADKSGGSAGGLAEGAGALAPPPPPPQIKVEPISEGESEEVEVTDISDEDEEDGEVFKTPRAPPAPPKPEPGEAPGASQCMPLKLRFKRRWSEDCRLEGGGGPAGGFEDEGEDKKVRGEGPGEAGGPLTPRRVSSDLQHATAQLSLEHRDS
# Procedure, shortened: as §1
# ETV3L = molecular target: T7, ETV3L (Homo sapiens, UniProt Q6ZN32 1-361); conditions: protein: recombinant; tags: N-terminal GST; dsDNA, one strand shown
# T7 sequence: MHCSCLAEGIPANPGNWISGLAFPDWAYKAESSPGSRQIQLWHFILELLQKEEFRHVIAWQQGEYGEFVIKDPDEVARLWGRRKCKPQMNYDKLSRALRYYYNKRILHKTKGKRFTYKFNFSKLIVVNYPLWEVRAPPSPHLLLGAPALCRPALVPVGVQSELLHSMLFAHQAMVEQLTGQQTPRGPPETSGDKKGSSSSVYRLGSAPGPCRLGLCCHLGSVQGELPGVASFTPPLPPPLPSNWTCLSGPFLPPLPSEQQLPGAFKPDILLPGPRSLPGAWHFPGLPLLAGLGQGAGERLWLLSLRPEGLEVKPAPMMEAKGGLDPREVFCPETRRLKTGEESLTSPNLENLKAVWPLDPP
# Procedure, shortened: as §1
# ETS2 = molecular target: T8, ETS2 (Homo sapiens, UniProt P15036 1-469); conditions: protein: recombinant; tags: N-terminal GST; dsDNA, one strand shown
# T8 sequence: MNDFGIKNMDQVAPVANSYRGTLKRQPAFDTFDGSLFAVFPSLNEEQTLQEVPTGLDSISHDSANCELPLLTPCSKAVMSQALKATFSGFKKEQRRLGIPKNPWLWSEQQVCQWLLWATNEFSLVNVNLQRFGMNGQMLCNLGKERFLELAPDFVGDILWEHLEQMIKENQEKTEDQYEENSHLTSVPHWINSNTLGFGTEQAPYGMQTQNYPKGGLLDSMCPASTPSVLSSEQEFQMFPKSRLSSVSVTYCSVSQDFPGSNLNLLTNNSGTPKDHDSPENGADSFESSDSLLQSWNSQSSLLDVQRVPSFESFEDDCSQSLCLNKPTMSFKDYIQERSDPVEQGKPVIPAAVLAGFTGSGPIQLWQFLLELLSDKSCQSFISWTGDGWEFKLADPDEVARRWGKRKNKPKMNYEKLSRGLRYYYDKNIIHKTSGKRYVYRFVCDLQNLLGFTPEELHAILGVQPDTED
# Procedure, shortened: as §1
# SPDEF = molecular target: T9, SPDEF (Homo sapiens, UniProt O95238 1-335); conditions: protein: recombinant; tags: N-terminal GST; dsDNA, one strand shown
# T9 sequence: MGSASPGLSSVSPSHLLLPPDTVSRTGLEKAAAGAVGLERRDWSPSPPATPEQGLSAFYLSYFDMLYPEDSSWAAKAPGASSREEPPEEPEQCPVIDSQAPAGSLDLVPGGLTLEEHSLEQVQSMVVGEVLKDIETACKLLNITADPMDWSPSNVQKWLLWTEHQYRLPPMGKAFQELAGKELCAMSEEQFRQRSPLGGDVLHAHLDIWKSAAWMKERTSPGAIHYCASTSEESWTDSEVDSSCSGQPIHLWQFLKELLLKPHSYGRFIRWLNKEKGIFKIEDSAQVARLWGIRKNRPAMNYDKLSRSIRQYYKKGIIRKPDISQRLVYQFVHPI
# Procedure, shortened: as §1
# ETV7 = molecular target: T10, ETV7 (Homo sapiens, UniProt Q9Y603 1-341); conditions: protein: recombinant; tags: N-terminal GST; dsDNA, one strand shown
# T10 sequence: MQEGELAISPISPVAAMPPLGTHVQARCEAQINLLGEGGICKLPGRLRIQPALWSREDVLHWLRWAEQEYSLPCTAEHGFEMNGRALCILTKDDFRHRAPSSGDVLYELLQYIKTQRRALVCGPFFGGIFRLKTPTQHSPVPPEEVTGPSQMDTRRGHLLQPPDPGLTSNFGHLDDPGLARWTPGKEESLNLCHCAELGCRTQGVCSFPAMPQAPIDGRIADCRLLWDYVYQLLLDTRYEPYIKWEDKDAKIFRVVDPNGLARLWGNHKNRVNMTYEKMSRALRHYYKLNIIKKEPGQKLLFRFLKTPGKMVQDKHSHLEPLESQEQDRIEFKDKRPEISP
# Procedure, shortened: as §1
# ELF5 = molecular target: T11, ELF5 (Homo sapiens, UniProt Q9UKW6-2 1-255); conditions: protein: recombinant; tags: N-terminal GST; dsDNA, one strand shown
# T11 sequence: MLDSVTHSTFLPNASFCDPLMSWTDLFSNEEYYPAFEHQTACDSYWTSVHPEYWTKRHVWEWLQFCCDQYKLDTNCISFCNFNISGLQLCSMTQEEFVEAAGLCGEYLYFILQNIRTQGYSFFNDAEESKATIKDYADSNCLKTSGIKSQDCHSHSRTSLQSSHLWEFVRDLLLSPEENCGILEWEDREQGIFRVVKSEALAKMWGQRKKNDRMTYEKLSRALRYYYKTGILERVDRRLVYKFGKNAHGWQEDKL
# Procedure, shortened: as §1
# ETV3 = molecular target: T12, ETV3 (Homo sapiens, UniProt P41162-2 1-143); conditions: protein: recombinant; tags: N-terminal GST; dsDNA, one strand shown
# T12 sequence: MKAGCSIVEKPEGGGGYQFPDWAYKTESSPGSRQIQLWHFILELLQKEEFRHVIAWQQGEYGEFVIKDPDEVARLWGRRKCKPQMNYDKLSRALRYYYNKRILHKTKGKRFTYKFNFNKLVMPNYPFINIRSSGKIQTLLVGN
# Procedure, shortened: as §1
# ETV6 = ETV6 (Homo sapiens, UniProt P41212 1-452); conditions: protein: recombinant; tags: N-terminal GST; dsDNA, one strand shown
# ETV6, sequence (P41212 whole entry): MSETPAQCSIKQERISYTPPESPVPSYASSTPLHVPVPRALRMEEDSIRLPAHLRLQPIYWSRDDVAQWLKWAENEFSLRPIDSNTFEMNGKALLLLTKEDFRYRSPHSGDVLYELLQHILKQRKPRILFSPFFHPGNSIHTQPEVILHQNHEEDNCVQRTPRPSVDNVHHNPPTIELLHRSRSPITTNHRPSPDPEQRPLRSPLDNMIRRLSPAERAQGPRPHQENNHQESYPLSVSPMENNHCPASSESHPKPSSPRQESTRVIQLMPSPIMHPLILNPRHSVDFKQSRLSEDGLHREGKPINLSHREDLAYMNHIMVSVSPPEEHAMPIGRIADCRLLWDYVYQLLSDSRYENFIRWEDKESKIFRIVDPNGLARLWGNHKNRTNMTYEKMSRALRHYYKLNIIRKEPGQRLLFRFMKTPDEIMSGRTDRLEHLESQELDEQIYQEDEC
# Procedure, shortened: as §1
sequence,measurement,setting,value
GTACAT,binding signal,FEV,"1.35 fold enrichment (6-mer frequency, TF over GST control)"
same,binding signal,ETV5,"1.37 fold enrichment (6-mer frequency, TF over GST control)"
same,binding signal,HSF1,"1.04 fold enrichment (6-mer frequency, TF over GST control)"
same,binding signal,SPIC,"1.36 fold enrichment (6-mer frequency, TF over GST control)"
same,binding signal,ELF4,"1.36 fold enrichment (6-mer frequency, TF over GST control)"
same,binding signal,ELK4,"1.23 fold enrichment (6-mer frequency, TF over GST control)"
same,binding signal,ETV2,"1.22 fold enrichment (6-mer frequency, TF over GST control)"
same,binding signal,ELF3,"1.28 fold enrichment (6-mer frequency, TF over GST control)"
same,binding signal,ETV1,"1.24 fold enrichment (6-mer frequency, TF over GST control)"
same,binding signal,ERF,"1.36 fold enrichment (6-mer frequency, TF over GST control)"
same,binding signal,ETV3L,"1.32 fold enrichment (6-mer frequency, TF over GST control)"
same,binding signal,ETS2,"1.36 fold enrichment (6-mer frequency, TF over GST control)"
same,binding signal,SPDEF,"2.06 fold enrichment (6-mer frequency, TF over GST control)"
same,binding signal,ETV7,"1.53 fold enrichment (6-mer frequency, TF over GST control)"
same,binding signal,ELF5,"1.3 fold enrichment (6-mer frequency, TF over GST control)"
same,binding signal,ETV3,"1.34 fold enrichment (6-mer frequency, TF over GST control)"
same,binding signal,ETV6,"1.4 fold enrichment (6-mer frequency, TF over GST control)"
